KKLEB tox: counter-screen for CF NF-kB inhibitors: cytotoxicity; 360,000 compounds, 0.36% hits; KKLEB CF airway cells viability, ATPlite luminescence, overnight; active compounds read low; cells stimulated with P. aeruginosa culture filtrate; activity change (cytotoxicity), % at 5 µM; AID 602141;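 active = corrected activity change at or below -50% at 5 µM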
Peg3 promoter: reduces Peg3 promoter-driven luciferase expression in HeLa; HeLa PEG-Prom luciferase reporter, luminescence, overnight; inhibition, % at 20 µM; 360,000 compounds, 1.7% hits; AID 588405;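 active = inhibition of at least 50% at 20 µM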
HIF-2a block: HIF-2a inhibition; 786-0 RCC cells HIF-2a reporter, luciferase luminescence, overnight; AID 624352; 360,000 compounds, 0.72% hits; inhibition, % at 18.8 µM;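 active = inhibition of the luminescence signal of 40% or more relative to plate controls, in a single-dose primary screen at 18.75 µM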
PPC-1+TRAIL kill: kills PPC-1 cancer cells in the presence of TRAIL. 220,000 compounds, 0.41% hits. PPC-1 cells + TRAIL, ATPLite viability luminescence. cell killing (% activity), % at 4 µM or 5 µM. AID 1443;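 active = cell killing above 50% in the first pass at 4 µM, then a duplicate retest at 5 µM averaging 50% or more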
C8 TRAIL sens: sensitizes caspase-8 expressing cells to TRAIL; NB7+C8 cells + TRAIL, ATPlite viability luminescence; inhibition (viability loss, TRAIL sensitization), % at 10 µM; 360,000 compounds, 1% hits;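 active = compounds causing at least 50% loss of cell viability in the single-dose screen, relative to plate controls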
CF NFkB block: cystic fibrosis NF-kB activation inhibition. KKLEB NF-kB-GFP reporter, PAF-induced, GFP fluorescence overnight. inhibition, % at 5 µM. 360,000 compounds, 0.86% hits;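 active = at least 50% inhibition at 5 µM, scaled per plate between neutral and stimulator controls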;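 also: PAF is a Pseudomonas aeruginosa culture filtrate used as stimulus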
PPC1 cytotox: PPC-1 cell cytotoxicity; shares compounds with PPC-1+TRAIL kill; 1,200 compounds, 50% hits; PPC-1 viability, ATPlite luminescence, overnight; cytotoxicity, % at 5 µM;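 active = reconfirmed compounds whose average cytotoxicity reaches 50% or more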
Each line names hits and unclear results; the compound was inactive in the other large screens (follow-up assays come after a bar, where shown). Only some compounds are listed: those with a hit (about 3.1% of all), similar ones and a draw of the others.

O=[N+]([O-])c1ccccc1/C=C/C=N/Nc1nc(N2CCCCC2)nc(N2CCCCC2)n1	none
Cc1nn(-c2ccc(Cl)cn2)c2c1C(=O)CC(C)(C)C2Br (configuration not stated)	none (no result: PPC-1+TRAIL kill)
Oc1c(Cl)cc(CN2CCCCC2)c2cccnc12	none (no result: PPC-1+TRAIL kill)
COc1cccc(NC(=O)Nc2nccc(C)n2)c1	PPC-1+TRAIL kill 55.5, C8 TRAIL sens 66.7 | PPC1 cytotox 61.7
CC[C@H](C)[C@@H](C(=O)NCCCCCCCCCCC(=O)N1CCNCC1)n1cc(CCCCCN)nn1	none (no result: PPC-1+TRAIL kill)
O=[N+]([O-])c1ccc(Sc2ncccn2)c([N+](=O)[O-])c1	none
CCN(CC(=O)Nc1c(C(=O)OC)[nH]c2ccc(Cl)cc12)c1ccc2c(c1)OCO2	none | PPC1 cytotox inactive
Cc1c(CCC(=O)O)c(=O)oc2cc(OCc3cccc(F)c3)ccc12	none (no result: PPC-1+TRAIL kill)
O=C(Nc1nnc(SCC(=O)N2CCOCC2)s1)c1ccccc1Cl	PPC-1+TRAIL kill 58.3, C8 TRAIL sens 69.2 | PPC1 cytotox 55.9
Cc1nc2cc(NC(=O)Nc3nccs3)ccc2n1C	PPC-1+TRAIL kill 54.1, C8 TRAIL sens 66.0 | PPC1 cytotox 50.7
CCCCn1nnnc1C(c1ccccc1)N1CCN(c2cc(C)ccc2C)CC1 (configuration not stated)	none (no result: KKLEB tox, Peg3 promoter, PPC-1+TRAIL kill, CF NFkB block)
COc1ccc(C(=O)Nc2cccc(OC(=O)c3ccc(C)c(C)c3)c2)cc1	none | PPC1 cytotox inactive
Cc1ccc(-c2cn3c(=O)cc(C)[nH]c3n2)cc1	PPC-1+TRAIL kill 70.8, C8 TRAIL sens 71.1 | PPC1 cytotox 69.3
CC1=C(C(=O)N2CCCCCC2)CC(CC(=O)NC2CC2)C(=O)N1Cc1ccccc1 (configuration not stated)	none (no result: PPC-1+TRAIL kill)
COc1cccc(CNCCNC(=O)c2nonc2N)c1	none
Cc1cc(NC(=O)CSC2=Nc3ccccc3C3=NC(Cc4ccccc4)C(=O)N23)n[nH]1 (configuration not stated)	none | PPC1 cytotox inactive
O=C(CN1C(=O)CCC1=O)Nc1nc(-c2ccccn2)cs1	none
COc1cccc(-c2nnn(CC(=O)Nc3cc(OC)c(NC(=O)c4ccco4)cc3OC)n2)c1	none | PPC1 cytotox inactive
CCCc1c(C(=O)N/N=C/C(C)=C/c2ccccc2)nnn1-c1nonc1N	none (no result: PPC-1+TRAIL kill)
CCc1ccc(N=c2c([N+](=O)[O-])nn(-c3ccc4c(c3)OCCO4)n2O)cc1	none
COc1ccc(C(C)(C)C)cc1NC(=O)c1cccc(S(=O)(=O)N2CCN(C(C)=O)CC2)c1	none (no result: PPC-1+TRAIL kill)
Cc1onc(-c2ccccc2)c1C(=O)OCC(=O)N1CCCCC1	none (no result: PPC-1+TRAIL kill)
Cc1ccc(NC(=O)c2ccc3c(c2)OCCO3)cc1	PPC-1+TRAIL kill 56.3, C8 TRAIL sens 67.2 | PPC1 cytotox 55.5
O=C(O)c1ccc(N=N/C(=N\Nc2ccc(C(=O)O)cc2)c2ccccc2)cc1	none (no result: PPC-1+TRAIL kill)
COC(=O)C1=C(C)N(CC(C)C)C(=O)C1	none | PPC1 cytotox inactive
CCOC(=O)C1=CCN(S(=O)(=O)c2ccccc2C)C1c1cccc(Cl)c1 (configuration not stated)	none (no result: KKLEB tox, Peg3 promoter, PPC-1+TRAIL kill, CF NFkB block)
Cc1ccc(C(=O)Nc2nc(=O)n(C)s2)cc1	C8 TRAIL sens 53 | PPC1 cytotox inactive
Cc1cccc(NS(=O)(=O)c2ccc(C(=O)N3CCCCCC3)cc2)c1C	none (no result: PPC-1+TRAIL kill)
COc1cccc(-c2nc3ccccc3s2)c1O	PPC-1+TRAIL kill 61, C8 TRAIL sens 73 | PPC1 cytotox 64
Cc1ccc(S(=O)(=O)N2C[C@H]3n4c(=O)ccc(=O)n4C[C@H](OC(=O)NCc4ccccc4)[C@@]3(O)C2)cc1	none (no result: PPC-1+TRAIL kill)
Cc1cc2c3c(ccc(C)c3n1)N=CN2c1ccccc1	none | PPC1 cytotox inactive
CC(C)=CCc1c(O)c(CC=C(C)C)c2c(c1O)C(=O)CC(c1ccc(O)cc1)O2 (configuration not stated)	none
Oc1ccc(C[C@H]2CN([C@@H](Cc3ccc(O)cc3)CN3CCC[C@@H]3CN3C(=S)NC[C@@H]3Cc3ccccc3)C(=S)N2CCc2ccccc2)cc1	none (no result: PPC-1+TRAIL kill)
CCCc1nnc(SCc2ccc(OC)cc2)n1N	none | PPC1 cytotox inactive
Oc1ccc(C[C@H]2CN([C@@H](Cc3ccccc3)CN3CCC[C@@H]3CN3C(=S)NC[C@@H]3Cc3ccccc3)C(=S)N2CC2CCCCC2)cc1	none (no result: PPC-1+TRAIL kill)
O=c1[nH]c(C2CCN(S(=O)(=O)c3ccccc3C(F)(F)F)CC2)nc2c1nnn2Cc1cccc(F)c1	none (no result: PPC-1+TRAIL kill)
Oc1ccc(-n2cnnn2)cc1	none | PPC1 cytotox inactive
O=S(=O)(c1ccc(F)c(F)c1)N1CCN(S(=O)(=O)c2cccs2)CC1	none (no result: PPC-1+TRAIL kill)
CCCCNC(=O)CC1N=C2c3ccccc3N=C(SCC(=O)Nc3cccc(C)c3)N2C1=O (configuration not stated)	none
CC(=O)Nc1cccc(-c2nc3ccc(NC(C)=O)cc3s2)c1	none | PPC1 cytotox inactive
COC(=O)[C@@H]1OC(=O)[C@H]2O[C@@]23[C@@]1(C)CC[C@@H]1[C@@]2(C)C=CC(=O)OC(C)(C)[C@@H]2CC(=O)[C@]13C	none (no result: PPC-1+TRAIL kill)
Cn1cc(CC(=O)N2CCN(c3ccc(Cl)cc3)CC2)c2ccccc21	none | PPC1 cytotox inactive
O=C(CNC(=O)c1ccc2c(c1)OCCO2)N=Nc1c(O)[nH]c2ccccc12	none (no result: PPC-1+TRAIL kill)
COc1ccc(C(=O)Nc2ccc3c(c2)OCCO3)cc1	PPC-1+TRAIL kill 75.2, C8 TRAIL sens 72.2 | PPC1 cytotox 72.9
CC12CCC(=O)N1C(C(=O)Nc1nc(-c3cc(F)ccc3F)cs1)CS2 (configuration not stated)	none (no result: PPC-1+TRAIL kill)
Cc1ccc(C(=O)N(C)c2ccc(OCC(=O)N3c4ccc(C)cc4C4CN(C)CCC43)cc2)cc1 (configuration not stated)	PPC-1+TRAIL kill 52, C8 TRAIL sens 52 | PPC1 cytotox inactive
COc1ccc2nc(SCC(C)=O)c(C#N)cc2c1	none | PPC1 cytotox inactive
Cc1ccc(C(=O)C=CC=Cc2ccccc2)cc1	none (no result: PPC-1+TRAIL kill)
O=[N+]([O-])c1ccc(NN=Cc2ccccc2O)nc1	none (no result: PPC-1+TRAIL kill)
CC(C)CC1NC(=O)c2cc3ccccc3cc2-n2c1nc1ccc(Cl)cc1c2=O (configuration not stated)	none (no result: PPC-1+TRAIL kill)
COc1cccc2c(SCC(=O)N/N=C/c3ccc(O)c(O)c3)cc(C)nc12	none
CCCCCNC(=O)c1[nH]c(C(F)(F)F)nc1-c1ccccc1	none (no result: PPC-1+TRAIL kill)
Cc1csc(N2C(=O)C3C4CCC(O4)C3C2=O)n1 (configuration not stated)	none (no result: PPC-1+TRAIL kill)
COc1ccccc1CNC(=O)C[C@H]1CC[C@@H]2[C@H](COC[C@H](O)CN2Cc2ccc3c(c2)OCO3)O1	none (no result: KKLEB tox, Peg3 promoter, PPC-1+TRAIL kill, CF NFkB block)
COc1cc(CNCCCN2CCOCC2)cc(Cl)c1OCC(=O)NC(C)(C)C	none (no result: PPC-1+TRAIL kill)
O=C(N/N=C/c1cccnc1)c1ccc2c(c1)OCCO2	PPC-1+TRAIL kill 55, C8 TRAIL sens 81 | PPC1 cytotox 59
c1ccc(-n2nnc3c(N4CCOCC4)ncnc32)cc1	C8 TRAIL sens 66 | PPC1 cytotox inactive
CC[n+]1c(/C=C2\Sc3ccccc3N2C)ccc2cccc(C)c21	Peg3 promoter 114.1, HIF-2a block 78.9 | PPC1 cytotox inactive
Cc1ccc(N2C(=O)c3ccccc3C2O)nc1 (configuration not stated)	PPC-1+TRAIL kill 53 (no result: KKLEB tox, Peg3 promoter, HIF-2a block, C8 TRAIL sens, CF NFkB block) | PPC1 cytotox 54
Nc1nc(CCl)nc(N(c2ccccc2)c2ccccc2)n1	KKLEB tox -73, PPC-1+TRAIL kill 90, C8 TRAIL sens 93, CF NFkB block 70 | PPC1 cytotox 90
CCOC(=O)COc1cc(OCC(=O)OCC)c2c3c(c(=O)oc2c1)CCCC3	none (no result: PPC-1+TRAIL kill)

Screens (PubChem BioAssay)
